Source: PubChem
Ba/F3 V617F tox: reduced viability of JAK2V617F-dependent Ba/F3 cells, primary screen, JAK2V617F inhibitor project, cell-based, Ba/F3 EpoR-JAK2V617F, luminescence; 220,000 tested, 1.1% active; ATP luminescence; inhibition, % at 5.6 µM;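 active = inhibition above the campaign mean plus 3 SD over all tested compounds, cut at about 24% in these data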;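 also: cytokine-independent growth of Ba/F3 cells driven by EpoR plus mutant JAK2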
BaF3 parental: parental Ba/F3 cell viability inhibition, counter-screen for JAK2V617F inhibitor project, murine pro-B, CellTiter-Glo luminescence | CellTiter-Glo ATP luminescence | AID 1486, 2009 | 220,000 tested, 1.1% active | inhibition, % at 5.6 µM;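 active = inhibition above a per-campaign cutoff, the mean inhibition of all tested compounds plus 3 SD, cut at about 27% in these data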
aSyn 5UTR inh: MLPCN primary screen, SNCA 5' untranslated region. alpha-synuclein 5'UTR reporter, inhibitor activity. inhibition, % (tested at 7.5 µM). 300,000 tested, 0.82% active. AID 1813, 2009; in the data active = inhibition above about 60%;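 also: H4 neuroglioblastoma cells stably carrying SNCA 5'UTR luciferase fusion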
IEC-6 cytotox: cytotoxicity in IEC-6 intestinal epithelial cells, primary screen, cytotoxicity control for KLF5 inhibitor project, cell-based, luminescence; 290,000 tested, 0.78% active; inhibition, % at 5 µM; IEC-6 cytotoxicity, luminescence viability; in the data active = inhibition above about 22%
KLF5 inh: KLF5 expression inhibitors, primary screen, DLD-1 cells, luminescence | DLD-1 KLF5 promoter-luciferase reporter | inhibition, % at 5 µM | 290,000 tested, 0.23% active;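 active = inhibition above a per-plate limit of that plate's mean compound inhibition plus 3 SD, cut at about 60% in these data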;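 also: higher means less KLF5 promoter-driven luciferase light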
APP transl inh: inhibitors of APP translation via 5'UTR reporter, primary screen, APP 5'UTR luciferase, SH-SY5Y cells | SH-SY5Y APP 5'UTR-luciferase reporter, luminescence | inhibition, % at 2 µM | 190,000 tested, 0.82% active | AID 1285, 2008;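 active = inhibition above a set limit, derived from the sample mean plus 3 SD, cut at about 45% in these data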
Of the large screens only hits and unclear results are named; the others gave an inactive call. Shown are actives, neighbours in structure and some others; about 2.1% of the full set was active somewhere.

COc1ccccc1-c1c(-c2ccc(O)cc2O)n[nH]c1C(F)(F)F	Ba/F3 V617F tox 48, BaF3 parental 45 (no result: APP transl inh)
CCOC(=O)c1c(NC(=O)Cn2cnc([N+](=O)[O-])n2)sc(C)c1C	none
CCN(CC(=O)Nc1c(F)cccc1F)C(=O)c1cc2ccccc2oc1=O	none (no result: Ba/F3 V617F tox, BaF3 parental, IEC-6 cytotox, KLF5 inh, APP transl inh)
CCOC(=O)C1=C(N)n2c(s/c(=C\c3ccncc3)c2=O)=C(C(=O)OCC)C1c1ccncc1 (centres undefined)	none
COC(=O)C(c1ccccc1)C(C(=O)OC)c1ccccc1 (centres undefined)	none (no result: Ba/F3 V617F tox, BaF3 parental, APP transl inh)
O=C(COc1ccc(Cl)cc1Cl)c1ccc[nH]1	none (no result: APP transl inh)
COc1ccc(NC(=O)C(=O)NCC(c2ccco2)N2CCc3ccccc32)cc1 (centres undefined)	aSyn 5UTR inh 85 (no result: Ba/F3 V617F tox, BaF3 parental, IEC-6 cytotox, KLF5 inh, APP transl inh)
Cc1ccc2oc(-c3cccc(NC(=O)C4CCCO4)c3)nc2c1 (centres undefined)	none
CCOC(=O)c1cnc(-n2nc(C)cc2C)nc1NNc1ncc(-c2ccccc2)cn1	aSyn 5UTR inh 83 (no result: APP transl inh)
COc1nc(Nc2nc3ccccc3c(=O)[nH]2)nc2ccc(C)cc12	aSyn 5UTR inh 89.9 (no result: APP transl inh)
COc1ccc2[nH]c(=O)cc(C(=O)O)c2c1	none
O=C(Nc1nc(-c2ccccn2)cs1)c1cc(Cl)ccc1[N+](=O)[O-]	Ba/F3 V617F tox 71.7, BaF3 parental 60.7, aSyn 5UTR inh 115.9, IEC-6 cytotox 83.1, KLF5 inh 64.2, APP transl inh 75.9
CCc1nnc(N/N=C/c2cccs2)n1N	IEC-6 cytotox 94
O=C(Nc1ccccc1F)c1cc(S(=O)(=O)N2CCOCC2)cs1	none (no result: Ba/F3 V617F tox, BaF3 parental, APP transl inh)
COc1ccc(/C=C/c2ccc3c(Br)ccc(O)c3n2)cc1	none (no result: Ba/F3 V617F tox, BaF3 parental, APP transl inh)
COc1ccc(-n2nnnc2SCC(=O)NCCc2ccccc2)cc1OC	none
CCCC(=O)NC(c1ccc(OC)c(OC)c1)c1cc(Cl)c2cccnc2c1O (centres undefined)	APP transl inh 53
COc1cc2c(cc1NC(=O)COc1ccc3ccccc3c1)oc1ccccc12	APP transl inh 45.6
COc1ccc(CC(=O)Nc2cc(Cl)ccc2O)cc1	Ba/F3 V617F tox 70.3, BaF3 parental 42.2
Cc1ccc(C(=O)c2cc([N+](=O)[O-])ccc2N2CCOCC2)cc1C	Ba/F3 V617F tox 85, BaF3 parental 76, APP transl inh 93
O=C(Nc1cccc(-c2nc3ccccc3o2)c1)c1ccc(N2C(=O)C3C4C=CC(C4)C3C2=O)cc1 (centres undefined)	aSyn 5UTR inh 88.3
O=C(Cn1cnc2ccccc2c1=O)N1CCOCC1	APP transl inh 50
CCN1CCN(/C=N/c2nc3c(s2)CCCC3)CC1	aSyn 5UTR inh 65.6
O=C(c1cccc(S(=O)(=O)N2CCN(c3ccc(F)cc3)CC2)c1)N1CCCC(C(F)(F)F)C1 (centres undefined)	none (no result: Ba/F3 V617F tox, BaF3 parental, IEC-6 cytotox, KLF5 inh, APP transl inh)
CN(CC(=O)NCCc1ccc(Cl)cc1)S(=O)(=O)c1cccs1	none (no result: Ba/F3 V617F tox, BaF3 parental, APP transl inh)
COc1ccc2[nH]c3c(c2c1)CCNC3=O	none (no result: Ba/F3 V617F tox, BaF3 parental, IEC-6 cytotox, KLF5 inh, APP transl inh)
CCc1ccc(Nc2cnn(C34CC5CC(CC(CC(=O)O)(C5)C3)C4)c(=O)c2Cl)cc1	APP transl inh 57.3
N=C1S/C(=C\c2ccc(-c3cccc(Cl)c3)o2)C(=O)N1c1nccs1	none
Cc1cccc2nc(CNC(=O)CC3C(=O)NCCN3Cc3cccc(F)c3)cn12 (centres undefined)	none (no result: Ba/F3 V617F tox, BaF3 parental, APP transl inh)
Cn1c(N2CCCC2)nc2c1c(=O)[nH]c(=O)n2C	none (no result: Ba/F3 V617F tox, BaF3 parental, APP transl inh)
O=C(NCCS(=O)(=O)N1CCN(c2ccc(F)cc2)CC1)c1ccc(Br)o1	aSyn 5UTR inh 127 (no result: Ba/F3 V617F tox, BaF3 parental, APP transl inh)
O=C(Cc1ccc(Cl)cc1)NCCc1c[nH]c2ccccc12	none (no result: Ba/F3 V617F tox, BaF3 parental, APP transl inh)
O=C(/C=C/c1ccc([N+](=O)[O-])cc1)NNC(=O)C1CC1	Ba/F3 V617F tox 44, BaF3 parental 50
CC(C)Cn1c(N)c(C(=O)COC(=O)/C=C/c2ccccc2)c(=O)n(C)c1=O	none (no result: Ba/F3 V617F tox, BaF3 parental, IEC-6 cytotox, KLF5 inh, APP transl inh)
O=C(Nc1cccc(-c2cn3cccnc3n2)c1)c1ccc(Br)o1	APP transl inh 54
CC1(C(=O)O)CCC(C(=O)NNC(=O)c2ccccc2Cl)C1(C)C (centres undefined)	none (no result: Ba/F3 V617F tox, BaF3 parental, IEC-6 cytotox, KLF5 inh, APP transl inh)
CCN1CCN(C(=O)Nc2cccc3ccccc23)CC1	APP transl inh 57.2
COC(=O)C1=NNC2(c3ccc(C)cc3)C(=O)N(c3ccc(C)cc3)C(=O)C12 (centres undefined)	none
COc1ccc2c(C)nc(Nc3nc(C)c(C)c(=O)[nH]3)nc2c1	aSyn 5UTR inh 103
COc1ccc(C(=O)c2cc([N+](=O)[O-])ccc2N2CCN(C)CC2)cc1	Ba/F3 V617F tox 74, BaF3 parental 85, IEC-6 cytotox 74, APP transl inh 65
C=CCn1c(NCCc2ccccc2)nc2c1c(=O)n(C)c(=O)n2C	BaF3 parental 31
